This is a sample that favours compounds with a hit; in the whole collection about 6.5% have one here.
A340 absorber – compound absorbs light at 340 nm; compound absorbance at 340 nm, fold over control; fold change at 10 µM; 65,000 tested, under 10 active; AID 708;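 active = at 10 µM dose, initial 340 nm absorbance at least 2 fold that of control wells; inactive = change under 2 fold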;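 note: initial absorbance extrapolated from kinetic A340 decline of NADH oxidation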
MK inhibit – blocks S. pneumoniae mevalonate kinase; purified MK, PK/LDH-coupled NADH absorbance 340 nm; inhibition, % at 10 µM; actives 0.48% (n = 65,000);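 active = ranked among the strongest by inhibition in the single 10 µM screen, a fixed top-ranked set picked for dose follow-up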
NADH coupling – blocks coupling enzymes of NAD/NADH assays; IC50, µM (doses to about 10 µM), inactives show at the highest dose inhibition; AID 774; coupled PK/LDH NADH assays, four targets; actives 0.02% (n = 65,000);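 active = single-dose screening hits from any of four coupled enzyme assays that gave an IC50 when retested across doses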;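 note: the DPM-DC format reads NADH fluorescence rather than 340 nm absorbance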
PMK inhibit – S. pneumoniae PMK inhibition; purified PMK, PK/LDH-coupled NADH absorbance 340 nm; inhibition, % at 10 µM; actives 0.49% (n = 65,000); AID 539;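 active = top-ranked compounds by inhibition in the single 10 µM screen, taking a fixed number of the strongest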;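 note: 0% = full reaction with DMSO carrier and 100% = background rate without enzyme reaction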
Spn DPM-DC inh – blocks S. pneumoniae diphosphomevalonate decarboxylase. actives 0.49% (n = 65,000). calls only at 10 µM. purified DPM-DC, PK/LDH coupled NADH fluorescence. AID 556;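 active = the 320 compounds with the highest percent inhibition in the single-dose primary screen, excluding strongly autofluorescent ones, cut at about 32% in these data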;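 note: kinetic rate of NADH fluorescence loss reporting ADP formed by the decarboxylase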
Fluor 339 460 – intrinsic fluorescence of library compounds, ex339/em460 – biochemical, MLSMR library, data from DPM-DC assay, artefact control, profiling panel | compound autofluorescence, ex339/em460 nm, NADH buffer; stronger effect = higher value; 1 = no-compound wells, NADH background | fluorescence fold increase at 10 µM | actives 5.5% (n = 65,000) | AID 709;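 active = at 10 µM, mean starting fluorescence two-fold or more over control wells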;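 note: signal is the first read of a kinetic run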
An asterisk follows results filed as active; i = inactive; . = no result shown; + = active, no number.

SMILES	A340 absorber	MK inhibit	NADH coupling	PMK inhibit	Spn DPM-DC inh	Fluor 339 460
COC(=O)C1=C2SC(C)C(=O)N2C(N)=C(C#N)C1c1ccc(OC)c(OC)c1 (centres undefined)	1.1	0	2%	5	i	0.84
CCNc1nc(NC(C)C)nc(Oc2ccc(OCCOc3ccc(C)cc3)nn2)n1	1.1	0	0%	0	i	1.1
COC(=O)CSc1nnc(CNC(=O)c2ccco2)n1-c1ccc(F)cc1	1	0	3%	9	i	1.1
CCCC(C(=O)NCC1CCCO1)N(Cc1ccco1)C(=O)CNS(=O)(=O)c1ccccc1 (centres undefined)	0.99	0	9%	17	i	0.9
CC(C)c1nc(N2CCCC2)c(C#N)c2c1CCCC2	1.1	1	1%	0	.	2.1*
Cc1cc2n(n1)C(c1ccsc1)Nc1ccccc1-2 (centres undefined)	1	0	9%	5	i	2.4*
O=c1cc(NCCO)c2ccccc2o1	1.1	6	2%	0	i	1.1
CC1CCN(c2nc3c(c(=O)[nH]c(=O)n3C)n2CCSc2ncccn2)CC1	0.98	1	1%	2	i	1
Cn1c(=O)c2c(-c3ccccc3)n(N3CCOCC3)cc2n(C)c1=O	1	14	7%	6	i	1.3
CCOC(=O)N1CCN(C(=O)c2ccc3nc4ccc(Cl)cc4c(=O)n3c2)CC1	1.1	0	9%	17	.	4.9*
O=C(CCCn1c(=O)c2sccc2n(Cc2cc(=O)n3ccccc3n2)c1=O)NCc1ccco1	1	2	3%	1	i	1.6
CCOc1cc2[nH]c(=O)n(CCCCC(=O)NC3CCCCCC3)c(=O)c2cc1OCC	1.1	8	6%	5	i	2.3*
Cc1ccc2[nH]c(=O)c3cc(C(=O)N4CCN(C(=O)c5ccco5)CC4)sc3c2c1	1.1	13	11%	8	.	2*
Cc1onc(-c2c(F)cccc2Cl)c1C(=O)Nc1cccc2nsnc12	1	6	7%	6	i	3*
COc1cc(OC)c(-c2nn3c(-c4cccnc4)nnc3s2)cc1OC	1.1	9	10%	10	.	3.9*
COc1ccc(-c2c3c(=O)n(C)c(=O)n(C)c3cn2Cc2ccccn2)cc1	1.1	4	4%	7	i	1.3
Cc1ccc2cc3cc(C(=O)NCCC(C)C)oc3nc2c1	1.1	0	2%	4	.	5.1*
COCCn1nnnc1C(C(C)C)N(Cc1cccnc1)Cc1cc2cc(OC)ccc2[nH]c1=O (centres undefined)	1.1	11	18%	14	i	2.4*
OCCCc1nc2n(n1)C(c1ccccc1Cl)C=C(c1cccs1)N2 (centres undefined)	1.1	0	4%	7	.	3.8*
COC(=O)c1ccc(C2C(C(=O)Nc3ccc(C)cc3C)=C(C)Nc3ncnn32)cc1 (centres undefined)	1	3	3%	6	i	1.1
CCCCn1c2nc3ccccc3nc2c2c(=N)oc(C)nc21	1.1	10	5%	0	.	2.2*
Cc1ccccc1Cn1cc(NC(=O)c2noc3c2CC(C(C)(C)C)CC3)cn1 (centres undefined)	0.99	5	2.6µM*	20	i	1.7
c1ccc(Cn2c(-c3cccs3)nc3nc4ccccc4nc32)cc1	1	9	7%	5	.	3.7*
COc1ccc(S(=O)(=O)N(C)CC(=O)N2CCC(C(N)=O)CC2)cc1Cl	1	8	5%	7	i	1.1
CN(C)c1ccc(-c2nnn(CC(=O)N3c4ccccc4CCc4ccccc43)n2)cc1	1.1	0	0%	0	i	2.6*
SMILES	A340 absorber	MK inhibit	NADH coupling	PMK inhibit	Spn DPM-DC inh	Fluor 339 460
C=CCOc1nc2c(c(=O)n(C)c(=O)n2C)n1Cc1c(Cl)cccc1Cl	1	1	1%	8	i	1.1
Cc1cc(C)n2c(Br)c(CSc3nc4ccccc4o3)nc2n1	1.1	0	9%	7	i	2.6*
OCCN(Cc1ccccc1)CC1CCCCC1	1.1	43*	14%	0	i	1.1
CCn1c2ccccc2c2nnc(SCC(=O)NC(C(=O)OC)C(C)C)nc21 (centres undefined)	1	9	7%	13	i	1.1
CCCCc1nc2ccccc2n2cc3c(=O)n(C)c(=O)n(C)c3c12	0.99	1	2%	0	i	1.4
CCc1cccc(OCC(=O)Nc2ccc(S(=O)(=O)Nc3onc(C)c3C)cc2)c1	1	14	10%	17	i	1.1
CC(NC(=O)OC(C)(C)C)C(=O)Oc1ccc2ccc(=O)oc2c1 (centres undefined)	1	6	3%	0	.	2.3*
O=C(c1ccccc1)c1coc2ccc(O)c(CN3CCOCC3)c12	0.99	8	5%	13	i	1
COCc1cc(C)n(CC(=O)Nc2ccccc2C(=O)OC)c(=O)c1C#N	1.1	4	12%	11	i	2.8*
CCCCn1c(NC(=O)c2ccccc2)c(C#N)c2nc3ccccc3nc21	1.1	3	6%	9	.	3.8*
COc1ccc(-n2nc3cc(C)c(NC(=O)c4cccnc4)cc3n2)cc1	1.1	8	14%	10	i	3.3*
Cc1nn(-c2ccccc2)c2sc(C(=O)N(CC(=O)NC3CCCC3)Cc3ccco3)cc12	1.1	9	3%	1	i	1.2
COn1c(C)c(C(C)=O)c2c3nonc3ccc21	1	11	15%	14	i	3*
O=c1c2ccccc2nc(-c2ccccc2)n1Cc1ccco1	0.99	8	4%	3	i	1.2
Cc1ccc2nc(-c3ccc4c(c3)OCCO4)cc(C(=O)O)c2c1	1	0	2%	0	i	1.2
O=C(O)c1cc(-c2ccco2)nc2ccccc12	1.2	13	8%	3	.	3.7*
CCCn1c(SCC(=O)NC(=O)NCc2ccco2)n[nH]c1=O	1	0	3%	13	i	1
COc1cccc(OC)c1OCC(O)CN1CCN(c2ccccc2)CC1 (centres undefined)	0.97	16	15%	28*	i	1.1
COc1cccc(-c2nc(CS(=O)CC(=O)NCc3ccccc3Cl)c(C)o2)c1 (centres undefined)	1.1	7	2%	0	i	1.1
CC(Oc1ccc(Cl)cc1)C(=O)Nc1nccs1 (centres undefined)	1.1	11	4%	0	i	1.1

Screens: PubChem BioAssay, SRMLSC
